The values that follow come from PubChem BioAssay AID2782 (National Center for Advancing Translational Sciences (NCATS), 2010).

Structures are written as SMILES. Inconclusive results are not listed. Where a call stands in place of a potency, no number is given. Active and inactive are the calls of the source. Calls come from the whole dose curve; as a rule, active = well fitted inhibition curve with a large enough effect in the polarisation, with a control signal flat (not every such curve was filed as active); inconclusive = small, poorly fitted or top-dose-only effect, or effect the other way, or a change in a side signal; inactive = no such curve, though single readings can be large or run the other way; the % refers to the polarisation.
Potency is the fitted concentration of half-maximal effect.

This assay in a line: Confirmation of Inhibitors Targeting the Menin-MLL Interaction in MLL Related Leukemias: Competition With Texas Red Labeled MLL-derived Mutant Peptide. As to conditions: fluorescence polarization, Texas Red MLL peptide displacement; series mostly up to 94.6 µM. Summed up: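 Hits from the primary screen were retested: compounds were incubated 1 hr at ambient with 200 nM menin, 50 nM Texas Red mutant peptide and 25 nM fluorescein wild-type peptide (Tris pH 7.5, BSA-supplemented buffer), then fluorescence polarization was read.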
For `CCOC(=O)Cn1c2ccccc2n2nc(CCC(=O)O)c(=O)nc12`, the Potency entry is “inactive”.

With `COc1ccc(NC(=O)N2CC[C@@]3(CCCN(C(=O)c4csnn4)C3)C2)cc1`, the Potency result is “inactive”.

As for `CCCN(CCC)CCCNC(=O)c1cc2c(=O)[nH]c3ccccc3c2s1`, the Potency result is “inactive”.

As to `COC(=O)COc1ccc(C(C2C(=O)CC(C)(C)CC2=O)C2C(=O)CC(C)(C)CC2=O)cc1`, the Potency result is “inactive”.

For `CC(C)Cc1cc(C(=O)NCCCN2CCOCC2)no1`, the Potency result is “inactive”.

With `CC1CN(c2c3c(nc4ncnn24)CCCC3)CC(C)O1` (configuration not stated), the Potency entry was “inactive”.

As to `Cc1cc(N2CCOCC2)nc2ccc(Cl)cc12`, the Potency entry is “inactive”.

For `CCc1cc2c(N3CCN(c4nnc(CC)s4)CC3)ncnc2s1`, the Potency is 11.2 µM (active).

As for `COc1cc2c(cc1NC(=S)NC(=O)c1c(OC)cccc1OC)oc1ccccc12`, the Potency is 11.2 µM (active).

Turning to `CCOc1ccc(-c2nn(-c3ccccc3)cc2/C=C2\SC(N)=NC2=O)cc1C`, the Potency result was “inactive”.

`O=C(COC(=O)c1ccc(NS(=O)(=O)c2cccs2)cc1)Nc1nc2c(F)c(F)c(F)cc2s1`: the Potency was 14.2 µM (active).

For the compound `CCCC(c1nnnn1Cc1cccs1)N1CCN(C2CCCC2)CC1` (configuration not stated), the Potency was 112 µM (active).

On to `CN1CCN(CC(=O)Nc2ccc(S(=O)(=O)N(C)C)cc2)CC1`, for which the Potency entry is “inactive”.

Regarding `NC(=O)c1ccc(NC(=O)c2cncn2-c2ccccc2)cc1`, the Potency result is “inactive”.

As for `COc1ccc(Cn2nnnc2C(c2ccc3ncccc3c2)N2CCN(C3CCCCC3)CC2)cc1` (configuration not stated), the Potency is 89.1 µM (active).

Turning to `CCN(CC)Cc1cc2[nH]c3c4ccc(Cl)cc4ncc3c2cc1OC`, the Potency was 56.4 µM (active).

Take `Cc1ccc(C2=NN(C(=O)c3ccccc3F)C(c3ccccc3F)C2)cc1` (configuration not stated): the Potency entry was “inactive”.
